Screening data deposited in PubChem BioAssay by several laboratories.
Cardiac RTF inh = cardiac RTF calcium desensitization | IANBD-labeled cardiac RTF, Ca2+ fluorescence | inhibition, % at 7.15 µM | 0.12% of 340,000 active | AID 493244;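 active = inhibition above the mean inhibition of all tested compounds plus 3 SD, cut at about 17% in these data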;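 note: assay run at fixed EC70 calcium of 1.6 mM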
CRFR2-BP antag = blocks CRF-induced signaling of the CRF-BP/CRF-R2 complex. HEK293 CRF-R2/CRF-BP, CRF-induced calcium fluorescence. inhibition, % at 11.8 µM. 0.59% of 350,000 active. AID 588475;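 active = inhibition of the ligand-induced calcium signal above about 50% at the single tested concentration, limit read from the data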
IDE inh = cellular human IDE inhibition; P14735; HEK cells, FAbetaB cleavage, fluorescence polarization; inhibition, % at 5.59 µM; 0.41% of 320,000 active;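 active = percent inhibition above the average of all tested compounds plus 3 SD, set per screening campaign, cut at about 16% in these data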;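 note: IDE supplied by intact live HEK cells; FP after avidin binding of uncleaved biotin substrate so inhibition keeps polarization high; 0% = DMSO wells and 100% = 60 µM reference IDE inhibitor Ii1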
Target sequence (P14735 whole entry, looked up): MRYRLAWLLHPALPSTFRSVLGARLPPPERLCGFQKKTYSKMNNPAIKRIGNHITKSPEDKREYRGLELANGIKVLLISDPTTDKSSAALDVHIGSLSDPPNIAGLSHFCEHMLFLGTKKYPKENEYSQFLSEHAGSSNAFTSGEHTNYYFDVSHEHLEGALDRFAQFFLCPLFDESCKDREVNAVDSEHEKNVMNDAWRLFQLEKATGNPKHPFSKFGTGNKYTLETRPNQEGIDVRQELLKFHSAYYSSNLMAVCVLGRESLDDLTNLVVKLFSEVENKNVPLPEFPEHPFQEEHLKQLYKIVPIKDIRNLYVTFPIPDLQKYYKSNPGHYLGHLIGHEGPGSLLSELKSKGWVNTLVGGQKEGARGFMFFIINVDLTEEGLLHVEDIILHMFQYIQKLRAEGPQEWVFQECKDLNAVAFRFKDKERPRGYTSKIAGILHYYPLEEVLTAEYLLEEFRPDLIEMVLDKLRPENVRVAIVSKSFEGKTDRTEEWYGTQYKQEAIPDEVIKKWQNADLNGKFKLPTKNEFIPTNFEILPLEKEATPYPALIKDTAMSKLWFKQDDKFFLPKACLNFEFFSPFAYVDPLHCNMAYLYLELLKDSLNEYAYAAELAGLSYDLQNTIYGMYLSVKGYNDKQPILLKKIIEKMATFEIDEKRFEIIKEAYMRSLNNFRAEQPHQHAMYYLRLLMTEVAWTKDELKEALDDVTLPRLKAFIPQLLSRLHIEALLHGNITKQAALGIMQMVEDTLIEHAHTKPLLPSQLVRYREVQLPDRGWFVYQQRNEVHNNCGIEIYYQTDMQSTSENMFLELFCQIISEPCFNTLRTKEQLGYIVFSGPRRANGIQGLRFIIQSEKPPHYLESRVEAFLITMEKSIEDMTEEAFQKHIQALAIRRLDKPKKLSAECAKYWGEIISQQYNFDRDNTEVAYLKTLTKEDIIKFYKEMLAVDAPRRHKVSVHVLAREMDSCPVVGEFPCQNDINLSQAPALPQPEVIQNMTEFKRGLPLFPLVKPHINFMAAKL
IDE cell activ = IDE (human) activation, cell-based. P14735. HEK cells, FAbeta-B cleavage, fluorescence polarization; 0% vehicle, 100% cell-free pure enzyme wells. activation, % at 5.96 µM. 0.073% of 340,000 active. AID 493087;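 active = activation above the mean of all tested compounds plus 3 SD, set per screening campaign, cut at about 17% in these data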
RTF Ca sens act = cardiac RTF calcium sensitization. P19429+P45379. IANBD-labeled TnC RTF fluorescence at EC20 calcium; 0% EC20 calcium, 100% full calcium. activation, % at 7.2 µM. 0.24% of 340,000 active;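 active = activation above the mean over all tested compounds plus 3 SD, cut at about 30% in these data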;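 note: rise in fluorescence read as greater calcium sensitivity of cardiac thin filaments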
CRFBP-R2 agonist = agonists of human CRF-binding protein/CRF-R2 receptor complex; activation, % at 13.2 µM; AID 588473; HEK293 CRF-R2/CRF-BP, calcium dye fluorescence (FLIPR); percent of saturating CRF peptide response; 0.46% of 350,000 active;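 active = activation of at least 50%, plus an integration ratio under a set limit after plate pattern correction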;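 note: plate controls were neutral control wells without compound for no effect and CRF at EC100 for full effect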
Active calls of the source: *; i = inactive; . = not tested or not shown. Compounds with a hit are over-represented: about 1.5% of the library has one in this group of screens.

SMILES | Cardiac RTF inh | CRFR2-BP antag | IDE inh | IDE cell activ | RTF Ca sens act | CRFBP-R2 agonist
CCN(CC)c1ccc2cc(S(=O)(=O)c3ccc(C)cc3)c(=O)oc2c1 | -40 | -157 | 0 | -13 | 53* | 147*
COc1ccc(C2(C)NC(=O)N(CC(=O)c3cc(C)n(C4CC4)c3C)C2=O)cc1 (centres undefined) | 1 | -52 | 6 | 2 | -2 | 100*
CCN(CC)C(=O)C1=C(C)N(Cc2ccc(OC)cc2)C(=O)C(CC(=O)NCCCN(C)C)C1 (centres undefined) | . | -8 | . | . | . | 0
Cc1ccc(N2C(=O)c3ccccc3C2C(=O)c2ccc(C)c(C)c2O)cc1 (centres undefined) | 2 | 2 | 1 | 2 | -3 | 0
COc1ccccc1C1SCCN1S(=O)(=O)c1ccccc1 (centres undefined) | . | 108* | . | . | . | -1
CCOc1ccccc1C(=O)OCC(=O)NCC1CCCCC1 | -13 | 10 | -4 | -1 | -11 | -1
CC1(c2ccc(OC(F)F)cc2)NC(=O)N(CC(=O)Nc2ccc3c(c2)OCO3)C1=O (centres undefined) | 1 | -56 | -3 | -5 | 2 | 122*
CN1OC[C@@H]2CN[C@H](c3cccc(-c4ccccc4)c3)C[C@@H]21 | -1 | 9 | . | 3 | -11 | -1
O=c1c2c([N+](=O)[O-])cc([N+](=O)[O-])cc2sn1-c1ccc(Br)cc1 | 3 | 10 | 96* | -53 | 9 | -1
O=C(O)c1ccccc1C1=Nc2ccc(O)cc2Oc2cc(O)ccc21 | -159 | -93 | 6 | 13 | 117* | 107*
Cc1noc(C)c1CSCC(=O)NCCN1C(=O)S/C(=C\c2ccccc2F)C1=O | -7 | -1 | -1 | 2 | -7 | 0
COc1c(Cl)cc(Cl)cc1CNc1ccc(S(N)(=O)=O)cc1 | -3 | 58* | -5 | 2 | -4 | 0
CCOc1ccc(/C(O)=C2/C(=O)C(=O)N(CCN(CC)CC)C2c2ccco2)cc1 (centres undefined) | -1 | 32 | 4 | -5 | 5 | -2
Cc1cc(C=O)c2c(c1)C=CC1(Oc3ccccc3C(=O)N1C)O2 (centres undefined) | . | . | 25* | . | . | .
COc1ccccc1S(=O)(=O)N(C)C[C@H]1OCc2cnnn2CCCC(=O)N([C@H](C)CO)C[C@H]1C | . | -10 | . | . | . | 0
O=[N+]([O-])c1ccccc1C=NNC(=S)NN=Cc1ccccc1[N+](=O)[O-] | 5 | 57* | . | -2 | -1 | -2
CCS(=O)(=O)c1nc(S(=O)(=O)c2ccc(C)cc2)c(N2CC(C)CC(C)C2)s1 (centres undefined) | -11 | -11 | 3 | 0 | 1 | 4
COc1ccc(-c2c(C(F)(F)F)[nH]n3c(=O)cc(-c4ccccc4)nc23)cc1 | 6 | 70* | 1 | 0 | -9 | -4
N#CC1=C(N)Oc2cc(O)ccc2C1c1ccccc1 (centres undefined) | -3 | 12 | 3 | -11 | 4 | -1
O=C(NCCc1ccc(F)cc1)c1cccc2c1C(=O)c1ccc(N3CCC(Cc4ccccc4)CC3)cc1S2(=O)=O | -178 | -177 | 8 | -7 | 117* | 174*
COc1ccccc1N1CCN(c2ccc3c(c2)S(=O)(=O)c2cccc(C(=O)NCc4ccc(F)cc4)c2C3=O)CC1 | . | 5 | . | . | . | 0
O=C(O)c1ccccc1C(=O)Nc1ccc(Oc2cccc3ccccc23)cc1 | -1 | 21 | . | -4 | 7 | 126*
CCOC(=O)c1cccc(N2CC3CNC(=O)C2(C(=O)OC)N3C)c1 (centres undefined) | 2 | 10 | 7 | 7 | 1 | -2
N#Cc1c2nc3ccccc3nc2n2cc(NC(=O)c3ccc(F)cc3)ccc12 | -17 | -83 | . | 0 | 10 | 55*
Cc1cc(C)n(C(C)CC(=O)Nc2ccc3c(c2)OCCO3)n1 (centres undefined) | -8 | -2 | 6 | 4 | 1 | 0
O=C1/C(=C\c2cc(Cl)c(O)c(Cl)c2)SC(=S)N1Cc1ccccc1 | i | -119 | . | -116 | 525* | 187*
O=[N+]([O-])c1cccnc1Sc1ccc(Cl)cc1 | -3 | 61* | 6 | 5 | 1 | -3
